OvCa metastasis – Primary qHTS assay for Inhibitors of ovarian cancer metastasis using an organotypic tumor microenvironment (TME) model. Potency, µM (series often up to 45.8 µM), most hits filed as inhibitors. hit rate 0.1% among 46,000. SKOV3ip1-GFP adhesion/invasion on 3D omental model, fluorescence; note: nearly all actives have a fitted effect of over 65% in size
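Primary human omental fibroblast/mesothelial 3D culture pre-formed 48 h. SKOV3ip1-GFP cells added with compounds (0.36-46 umol/L), incubated 2 h RT/16 h 37 C, fixed; GFP cells quantified at 488/509 nm.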
S16 viability – Cell viability qHTS assay in S16 Pmp22-F2sN cells. S16 Pmp22-F2sN Schwann cells viability, CellTiter-Glo, 24 h. Potency, µM (doses to about 57.5 µM), hits mostly cytotoxic. hit rate 0.48% among 43,000. AID 1508642, 2021; note: nearly all actives have a fitted effect of over 65% in size
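Used to flag compounds lowering reporter output through toxicity, this quantitative HTS measures ATP-based CellTiter-Glo luminescence in S16 Pmp22-F2sN Schwann cells after 24 h compound exposure at 37C.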
pS6 MEF inh – Acumen qHTS Assay for Inhibitors of the mTORC1 Signaling Pathway in MEF (Tsc2-/-, p53-/-) Cells: Sytravon; Tsc2-/- p53-/- MEF, phospho-rpS6 immunofluorescence/PI, 24 h; Potency, µM (highest dose often 38.3 µM), usual class: inhibitors; hit rate 0.78% among 44,000; AID 493208, 2011; note: nearly all actives have a fitted effect of over 50% in size
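Compounds act on Tsc2-/-, p53-/- fibroblasts carrying an empty vector for 24 h before fixation and dual staining for phospho-S6 and DNA (propidium iodide). Values are percentages of cells above a rapamycin-defined pS6/PI threshold.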
PMP22 txn – Cell-based coincidence reporter assay to measure PMP22 gene transcription in S16 Pmp22-F2sN cells - Primary screen; S16 Pmp22-F2sN Schwann cells (luciferase reporters placed in the Pmp22 gene), FLuc/NLuc coincidence luminescence, 24 h; hit rate 2% among 43,000; AID 1508649, 2021; Potency, µM (doses to about 57.5 µM), most hits filed as inhibitors; active = clear falling dose curves in both reporters; inconclusive = both reporters move, but less clearly or upward; inactive = either reporter flat; the % is the NLuc reporter signal
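qHTS, 1536-well. Cells seeded, compounds added by pin tool, 24 h 37C. Nano-Glo reagent 1 (lysis/FLuc), 10 min RT, read; Stop&Glo, 10 min RT, read NLuc.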
p53null 39C kill – qHTS Screen for Compounds that Selectively Target Cancer Cells with p53 Mutations: Cytotoxicity of p53 Null Cells at the Nonpermissive Temperature | hit rate 0.97% among 55,000 | H1299 p53-null (neo) cells, 39C, ATPlite viability, 24 h | AID 904, 2007 | Potency, µM (highest dose often 46.1 µM), actives largely listed as cytotoxic; note: nearly all actives have a fitted effect of over 50% in size
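Concentration-response (up to 46 uM) was run for 24 h at the nonpermissive 39C on H1299-p53A138V or H1299-neo cells. ATP content was measured with ATPlite luminescence. AC50 values were Hill-modeled after normalizing between DMSO and 100 uM tamoxifen killing.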
p53null 32C kill – qHTS Screen for Compounds that Selectively Target Cancer Cells with p53 Mutations: Cytotoxicity of p53 Null Cells at the Permissive Temperature | H1299-neo p53 null cells, ATP luminescence, 24 h, 32C | Potency, µM (doses to about 46.1 µM), actives largely listed as cytotoxic | hit rate 0.62% among 55,000 | AID 903, 2007; note: nearly all actives have a fitted effect of over 55% in size
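Cells lacking p53 (H1299-neo) are plated at 600 per well and allowed to settle overnight at 37C. Test compounds (up to 46 uM) are added and held 24 hours at 32C, then ATP is quantified by luminescence.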
A number is an active result. Most compounds without a hit are left out; they make up all but 3.1% or so of the library. Unless noted, calls come from the whole dose curve; as a rule, active = well fitted curve in the direction sought with a large enough effect; inconclusive = small, poorly fitted or top-dose-only effect, or another doubt; inactive = no such curve, though single readings can be large; an effect the other way counts as inactive or inconclusive.

`Cc1ccc(-c2cc(-c3ccccc3)no2)c(O)c1` gave p53null 32C kill 7.9µM.
COc1cc(-c2nc3ncccn3c2Nc2ccc(C)cc2C)ccc1O was read as OvCa metastasis inactive, S16 viability inconclusive, pS6 MEF inh 15µM, PMP22 txn inactive, p53null 39C kill inactive and p53null 32C kill inactive.
`CC1(C)CC(=O)c2sc(NC(=O)c3cccs3)nc2C1` gave p53null 39C kill 1.1µM and p53null 32C kill 2.2µM.
For CC1=Nc2cc(C(=O)NCCc3ccc(Cl)cc3)ccc2Sc2ccc(C)cc21 the results were OvCa metastasis inactive, S16 viability inconclusive, pS6 MEF inh inactive, PMP22 txn 9.46µM, p53null 39C kill inactive and p53null 32C kill inactive.
For COc1ccc(S(=O)(=O)N(C(=O)c2ccncc2)c2ccc3oc4c(c3c2)CCCC4)cc1 the results were p53null 32C kill inactive.
`FC(F)(F)c1ccc(C=Cc2nc(COc3ccc(CCCCn4ccnn4)cc3)co2)cc1` gave OvCa metastasis inactive.
CCc1ccc(C2CC(=O)c3c([nH]c(C(=O)OCCOc4ccccc4)c3C)C2)cc1 (stereo unspecified) was read as OvCa metastasis inconclusive, S16 viability inconclusive, pS6 MEF inh 5.2µM, PMP22 txn 15µM, p53null 39C kill inconclusive and p53null 32C kill inactive.
`COc1cccc(/C=C/C(=O)Nc2ccc3nc(N4CCN(C)CC4)cc(C)c3c2)c1OC` gave OvCa metastasis inconclusive, S16 viability 32µM, pS6 MEF inh inconclusive, PMP22 txn inconclusive, p53null 39C kill 20µM and p53null 32C kill inconclusive.
`CCOC(=O)C1=C(C)NC2=C(C(=O)CC(C)(C)C2)C1c1ccc(-c2ccccc2)cc1` (stereo unspecified) gave OvCa metastasis inactive.
Cc1nn(CC(=O)NC2CCC(C)CC2)c(=O)c2c1sc1ccccc12 (stereo unspecified) was read as OvCa metastasis inactive, S16 viability inactive, pS6 MEF inh inactive, PMP22 txn inconclusive, p53null 39C kill inactive and p53null 32C kill inactive.
`Cc1c[nH]c(C=C2C(=O)Nc3ccccc32)c1CCC(=O)O` gave OvCa metastasis inactive.
`COc1ccc(OC)c(CCNC(=O)c2c(C)oc3ncn(CC(C)C)c(=O)c23)c1` gave OvCa metastasis inactive, S16 viability inactive, pS6 MEF inh inactive, PMP22 txn inconclusive, p53null 39C kill inactive and p53null 32C kill inactive.
Screening CN(Cc1ccccc1)C(=O)c1cccc(NC(=O)c2nsc3ccccc23)c1 returned OvCa metastasis inactive, S16 viability inactive, pS6 MEF inh inactive, PMP22 txn inconclusive, p53null 39C kill 14.1µM and p53null 32C kill inconclusive.
Cc1ccc(CSc2nc3cccnc3n2Cc2ccc(C(=O)NC3CCCCC3)cc2)cc1 was read as OvCa metastasis inconclusive, S16 viability inactive, pS6 MEF inh inactive, PMP22 txn inconclusive, p53null 39C kill 11.2µM and p53null 32C kill 12.6µM.
Screening CS(=O)(=O)N1CCN(Cc2cc3nc(-c4cccc5[nH]ncc45)nc(N4CCOCC4)c3s2)CC1 returned OvCa metastasis inactive.
For Cc1ccc2scc(N3CCCCC3C)c(=O)c2c1 (stereo unspecified) the results were OvCa metastasis inactive, S16 viability inactive, pS6 MEF inh inactive, PMP22 txn inactive, p53null 39C kill 16µM and p53null 32C kill 13µM.
Screening O=C(CC1(O)C(=O)N(Cc2ccccc2)c2ccc(Br)cc21)c1ccccc1 (stereo unspecified) returned OvCa metastasis inactive, S16 viability inactive, pS6 MEF inh inconclusive, PMP22 txn inconclusive, p53null 39C kill 13µM and p53null 32C kill inconclusive.
